ALOX12 inhib: qHTS Assay for Inhibitors of 12-hLO (12-human lipoxygenase). Potency, µM (doses to about 57.1 µM), without a hit: at the top dose activity change, negative = inhibition, most hits filed as inhibitors. 0.12% of 150,000 active. Polyunsaturated fatty acid lipoxygenase ALOX12 (Homo sapiens), P18054. purified 12-hLO, xylenol orange hydroperoxide absorbance. AID 1452, 2008; active = well fitted inhibition curve with a large enough effect; inconclusive = small, poorly fitted or top-dose-only effect; also: potency is read from the fitted curve at half-maximal effect; nearly all actives have a fitted effect of over 55% in size
Target sequence (P18054 whole entry, looked up): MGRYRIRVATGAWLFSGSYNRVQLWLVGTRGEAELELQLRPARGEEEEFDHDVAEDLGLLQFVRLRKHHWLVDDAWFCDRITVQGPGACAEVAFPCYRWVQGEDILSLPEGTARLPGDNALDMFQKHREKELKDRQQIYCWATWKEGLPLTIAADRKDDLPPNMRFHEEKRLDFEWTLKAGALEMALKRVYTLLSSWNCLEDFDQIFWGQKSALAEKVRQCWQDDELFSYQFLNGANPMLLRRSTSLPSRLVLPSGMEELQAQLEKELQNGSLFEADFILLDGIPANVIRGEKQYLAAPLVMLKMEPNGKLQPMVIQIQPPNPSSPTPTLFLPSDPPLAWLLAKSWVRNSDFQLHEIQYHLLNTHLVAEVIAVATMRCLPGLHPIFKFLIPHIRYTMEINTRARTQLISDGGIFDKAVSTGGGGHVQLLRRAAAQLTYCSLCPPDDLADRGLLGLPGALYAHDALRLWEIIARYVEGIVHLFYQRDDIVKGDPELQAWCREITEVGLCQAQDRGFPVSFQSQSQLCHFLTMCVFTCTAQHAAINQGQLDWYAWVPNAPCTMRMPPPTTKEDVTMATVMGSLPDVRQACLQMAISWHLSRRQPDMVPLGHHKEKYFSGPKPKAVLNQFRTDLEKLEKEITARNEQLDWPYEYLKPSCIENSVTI
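Purified human 12hLO (150 nM), preincubated 15 min with compound, then 40 uM arachidonic acid for 30 min, room temperature, Hepes pH 7.0 with 0.01% Triton X-100. Hydroperoxide detected by ferrous iron/xylenol orange; 573/405 nm absorbance ratio gives reaction progress.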
PNC assembly inh: High Content Assay for Compounds that inhibit the Assembly of the Perinucleolar Compartment; PC3M PTB-GFP, PNC prevalence imaging, 16 h; stronger effect = lower value; activity change (PNC), negative = inhibition, % at 10 µM; 3.1% of 140,000 active;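 active = readout at or below -70, meaning at least 70% loss of cells showing the perinucleolar compartment, a nuclear body marking cancer cells; inconclusive = readout between -30 and a set limit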;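 also: plate controls were DMSO wells for no effect and camptothecin positive control wells for full effect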
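Compounds are pinned in duplicate onto adhered PC3M cells stably expressing GFP-tagged PTB and incubated 16 h at 37 C. Cells are then fixed, nuclei stained with Hoechst, and PNC-positive cells counted.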
ALDH1A1 inh: qHTS Assay for Inhibitors of Aldehyde Dehydrogenase 1 (ALDH1A1); Purified ALDH1A1, NADH fluorescence, propionaldehyde substrate; 7.3% of 220,000 active; Aldehyde dehydrogenase 1A1 (Homo sapiens), P00352; Potency, µM (titrated, usually from 75.3 µM), inactives show at the highest dose activity, negative = inhibition, hits mostly inhibitors;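 also: potency is read from the fitted curve at half-maximal effect; plate controls were no enzyme wells and a reference inhibitor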
HPGD inh: qHTS Assay for Inhibitors of HPGD (15-Hydroxyprostaglandin Dehydrogenase) | purified HPGD, NADH fluorescence kinetic, PGE2 substrate | Potency, µM, without a hit: at the top dose activity change, negative = inhibition, most hits filed as inhibitors | 4.3% of 150,000 active | AID 894, 2007; also: potency is read from the fitted curve at half-maximal effect
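NADH formation kinetics: reaction with 30 uM PGE2 and 1 mM NAD+ (final), 20 nM enzyme, Tris-HCl pH 8 with Tween 20, after 15 min compound preincubation at room temperature. Fluorescence change, last versus first of five reads.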
LMNA splice mod: qHTS Assay for Modulators of Lamin A Splicing. 0.01% of 200,000 active. Potency, µM (titrated, usually from 46.1 µM), for the others: at the top dose ratio change, negative = inhibition, actives largely listed as inhibitors. HeLa LMNA splicing GFP/RFP minigene ratio, 48 h. AID 1487, 2009; active = well fitted inhibition curve with a large enough effect in the signal ratio, with a control signal flat, not every such curve was filed as active; inconclusive = small, poorly fitted or top-dose-only effect, or effect the other way, or a change in a side signal; the % refers to the signal ratio; also: potency is read from the fitted curve at half-maximal effect
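S3 HeLa cells stably expressing lamin A-EGFP splicing minigene plus DsRed2, 600 cells/well, 48 h compound exposure at 37C. Laser-scanning cytometry; analysed as GFP (500-530 nm)/RFP (575-640 nm) total intensity ratio; 0.5% DMSO vehicle.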
The depositor's hits bear a star; ? = inconclusive; . = no result shown; ! = not confirmed by another sample; [ ] = remark or other dose. A selection: hits, their analogues and other compounds. The true share with any hit is near 10%. Unless noted, calls follow the shape of the dose curve; as a rule, active = well fitted inhibition curve with a large enough effect (not every such curve was filed as active); inconclusive = small, poorly fitted or top-dose-only effect, or another doubt; inactive = no such curve, though single readings can be large or run the other way. Unless noted, % is scaled to controls: 0 for no effect and ±100 for the full control effect.

SMILES | ALOX12 inhib | PNC assembly inh | ALDH1A1 inh | HPGD inh | LMNA splice mod
CCOC(=O)C(C)Sc1nnc2ccc3ccccc3n12 (stereo not drawn) | . | . | . | . | -5%[46 µM]
CCOC(=O)c1ccc(N2C(=O)CC(C3CCCO3)C2=O)cc1 (stereo not drawn) | -3% | 27 | -5% | -1% | 7%
CCOc1ccc(C(C)=O)cc1CC(C(N)=O)C(N)=O | 2% | 15 | -12% | -12% | 11%
CC(C)(C)C(=O)Nc1ccccc1C(=O)Nc1ccccn1 | 3% | -100* | -12% | -11% | -6%
C/C(=N\Nc1ccc2nncn2n1)c1cccs1 | . | . | 16% | . | .
O=C1[C@H]2[C@H]3[C@H](O)[C@H](O)C/C(=N/OCc4ccccc4)[C@H]3CC[C@@H]2C(=O)N1Cc1ccc2c(c1)OCO2 | . | . | -4%[13.5 µM] | . | .
Cc1ccc(S(=O)(=O)NC(C)(C)CSc2ncccn2)cc1 | . | . | 18µM* | . | .
C#CCOC(=O)CCC(=O)NCCc1ccccc1 | 0% | 7 | 10µM* | -16% | -5%
O=C1Nc2ccc(NS(=O)(=O)c3cccs3)c3cccc1c23 | 3% | -25 | 16µM* | -16% | ?
COc1ccc(C[C@@H]2CN3C(=NC[C@@H]3C)N2C[C@H](C)NC(=O)CCC2CCCCC2)cc1 | . | . | 7.1µM* | . | .
CCOC(=O)c1ccc2c(c1)N(Cc1cccc([N+](=O)[O-])c1)C(=O)c1ccccc1S2 | . | . | . | . | 10%[46 µM]
CN(Cc1cc(C(C)(C)C)cc(Br)c1O)Cc1cc(C(C)(C)C)cc(Br)c1O | -11%[11.4 µM] | . | -9%[13.5 µM] | -6% | .
COc1ccc(NC(=O)c2ccccc2[N+](=O)[O-])cc1 | -2% | -1 | -12% | -10% | -3%
c1ccc2c(c1)Cn1nnnc1-2 | 0% | -16 | 7% | -17% | 10%
COc1cccc2sc(Nc3nc(-c4cc5ccccc5oc4=O)cs3)nc12 | -3% | -84* | ? | ? | ?
CCn1c(CNc2cccc(Cl)c2)nnc1SCC(=O)OC1CCCCC1 | -3% | 45 | ? | 28µM* | 21%
COc1ccc(/C=C2\SC(=O)N(CCC(=O)Nc3ccccc3)C2=O)cc1OC | -1% | 17 | 1% | -21% | ?
O=C(c1ccco1)N1CCN(C2CCCC2)CC1 | -1% | -101* | -7% | -14% | 3%
COc1ccccc1NC(=O)c1ccc(-n2cccn2)c([N+](=O)[O-])c1 | . | . | 25µM* | . | ?
C=CCc1ccccc1OCCn1ccnc1 | 1% | 5 | -18% | -15% | 5%
O=C1C2ON(c3ccccc3)C(c3ccccn3)C2C(=O)N1c1ccc(Br)cc1 (stereo not drawn) | -4% | 25 | -6% | -7% | 2%
O=C(c1ccco1)N1CCN(c2ncnc3scc(-c4cccs4)c23)CC1 | -2% | -18 | -14% | -10% | -8%
Cc1ccccc1C#N | -1% | . | 3% | -1% | .
COc1ccc(/C=C/C2=CC3(C)CC2(C)C(c2ccc(OC)cc2)CC3=O)cc1 (stereo not drawn) | . | . | -1%[13.5 µM] | . | .
Cc1ccc(CC(=O)Nc2nc3c(s2)CCCC3)cc1 | 2% | -100* | -3% | -11% | ?
SMILES | ALOX12 inhib | PNC assembly inh | ALDH1A1 inh | HPGD inh | LMNA splice mod
COC(=O)c1sccc1NC(=O)Cc1ccc(OC)cc1 | -2% | ? | -6% | -7% | -2%
CC(=O)c1ccc(NC(=O)c2ccc3nc(-c4ccco4)c(-c4ccco4)nc3c2)cc1 | -23% | -14 | 3.2µM* | ? | 7%
O=c1[nH]c(=S)[nH]nc1Cc1ccccc1 | -2% | 21 | ? | 28µM* | 3%
C=C/C(=C\C)C[C@@H](CC(=O)N[C@@H](CCC(=O)O)CC(=O)O)NC(=O)[C@@H]1CNCC[C@H]1NC(=O)C[C@@H](NC(=O)C[C@H](Cc1ccccc1)NC(=O)[C@@H]1CCCC[C@H]1N)C(C)C | 5% | . | 8% | -5% | .
CCOc1ccccc1N(C)C(=O)C1CCCN(c2ncnc3onc(-c4ccc(F)cc4)c23)C1 (stereo not drawn) | . | . | . | . | -2%[46 µM]
C/C(=N\N=C1\NC(=O)CC(C(=O)O)S1)c1cccs1 (stereo not drawn) | 3% | -106* | -6% | -21% | 6%
Cc1c(C(=O)N2CCOCC2)[nH]c2c1C(=O)CC(c1ccccc1Cl)C2 (stereo not drawn) | -4% | -84* | ? | -17% | ?
NCC(=O)NC1(C(=O)O)CCCC1 | 9%[11.4 µM] | . | -3%[13.5 µM] | -2% | .
Cc1cn(C)c(CC(=O)NCc2ccc(F)cc2)c1C(=O)O | . | . | . | . | -9%[46 µM]
O=C(NCCC(c1ccccc1)c1ccccc1)c1ccc(Br)o1 | -5% | 48 | ? | 14µM* | -10%
CC(=O)/C(N=Nc1cc2c(c([N+](=O)[O-])c1C)C(C)(C)CC2(C)C)=C(\C)O | . | . | 7% | . | .
COc1ccc(C=C2C(=O)c3ccccc3C2=O)cc1O | . | . | 0.89µM* | . | .
O=C1CSC(=S)N1CC1CCCO1 (stereo not drawn) | -5% | 22 | ? | -2% | 5%
Cc1ccc(-n2c(N)c(C(=O)Nc3ccccc3F)sc2=S)cc1C | . | . | 10µM* | . | .
CCN1C(=S)SC(=O)C1=C1C=C(C)N(CCO)C(C)=C1 | -18% | ? | 16µM* | ? | -1%
CCc1nc(SCC(=O)c2cc(C)ccc2C)n[nH]1 | -13% | ? | ? | 40µM* | 3%
COc1ccccc1C(=O)OCc1cc(=O)n2c(C)csc2n1 | . | . | . | . | -16%[46 µM]
O=C(NCc1ccccc1)c1ccc(-c2ccccc2C(F)(F)F)o1 | -4%[0.00818 µM] | -84* | 25µM*! | 32µM*! | -8%
CC1CCN(c2ccccc2NC(=S)NC(=O)c2cccs2)CC1 | ? | ? | ? | -13% | ?
Cc1cc2cc(NC(=O)c3ccco3)ccc2[nH]1 | -6% | ? | 22µM* | ? | 10%
CCOc1ccc(CNc2cc(C)nc3nc(-c4cccc(C)c4)nn23)cc1OC | . | . | . | . | -9%[46 µM]
O=C(c1cccc(F)c1)N1CCC2(CCCN(c3ccc(-c4ccccc4)cc3)C2)CC1 | -7% | . | 1% | -10% | .
c1ccc(C[n+]2cccc3c4ccccc4ccc32)cc1 | 9% | 30 | ? | ? | 9%
O=C(Nc1ccc2c(c1)OCCO2)C1CCCN(S(=O)(=O)c2cccc3nsnc23)C1 (stereo not drawn) | -4% | -113* | -13% | -18% | ?
CCN1CCN(CC(O)COCC2COc3ccccc3O2)CC1 (stereo not drawn) | . | . | 28µM* | . | -5%[46 µM]

Screening results as filed in PubChem.
